Data on 40 molecules can be found in PubChem BioAssay (EPA / NIEHS).

Active and inactive are the calls of the source. The calls were made as follows: active = hit-call score of the fitted dose curve at least 0.9, where 1 is the maximum; inactive = score below 0.9.

This experiment deals with Retinoic acid receptor alpha (Homo sapiens) (UniProt P10276). Kind of experiment: ATG_DR5_RAR_CIS: Attagene CIS-FACTORIAL HepG2 Assay for human Retinoic Acid Receptor Alpha (RARE), DR5 submotif (AID 2282934).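 As to AC50: reporter responds to endogenous RAR alpha beta and gamma in HepG2 not RARA alone.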 The conditions noted are these: HepG2 Attagene cis-factorial RARE DR5 reporter, mRNA; actives raise or lower the signal. On the procedure: ATG_CIS is a cell-based, multiplexed-readout assay that uses HepG2, a human liver cell line, with measurements taken at 24 hours after chemical dosing in a 24-well plate.ATG_DR5_RAR_CIS is one of 52 assay component(s) measured or calculated from the ATG_CIS assay. It is designed to make measurements of mRNA induction, a form of inducible reporter, as detected with fluorescence intensity signals by Reverse transcription polymerase chain reaction (RT-PCR) and Capillary electrophoresis technology.Data from the assay component ATG_DR5_RAR_CIS was analyzed into 1 assay endpoint. This assay endpoint, ATG_DR5_CIS, was analyzed with bidirectional fitting relative to DMSO as the negative control and baseline of activity. Using a type of inducible reporter, measures of mRNA for gain or loss-of-signal activity can be used to understand the reporter gene at the transcription factor-level as they relate to the gene RARA and RARB and RARG. Furthermore, this assay endpoint can be referred to as a primary readout, because this assay has produced multiple assay endpoints where this one serves a reporter gene function. To generalize the intended target to other relatable targets, this assay endpoint is annotated to the nuclear receptor intended target family, where the subfamily is non-steroidal.
Retinoic acid receptor alpha (Homo sapiens), sequence (P10276 whole entry, looked up): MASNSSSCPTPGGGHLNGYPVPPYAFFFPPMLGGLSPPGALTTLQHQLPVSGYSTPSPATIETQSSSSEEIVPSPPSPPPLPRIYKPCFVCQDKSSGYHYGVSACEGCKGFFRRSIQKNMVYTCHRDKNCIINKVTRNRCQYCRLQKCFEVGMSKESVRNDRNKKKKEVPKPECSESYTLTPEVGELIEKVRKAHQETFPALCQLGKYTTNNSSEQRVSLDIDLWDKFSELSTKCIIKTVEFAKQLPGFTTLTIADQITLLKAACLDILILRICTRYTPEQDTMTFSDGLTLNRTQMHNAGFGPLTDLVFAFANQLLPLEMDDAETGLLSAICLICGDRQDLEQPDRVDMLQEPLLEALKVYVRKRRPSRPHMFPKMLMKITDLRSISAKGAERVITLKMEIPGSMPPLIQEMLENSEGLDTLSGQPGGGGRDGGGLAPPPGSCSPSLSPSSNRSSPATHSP
Human liver HepG2 cells are transiently transfected with multiple reporter transcription units (MRTUs) in 6-well plates using FuGene 6 reagent (Roche; 3 ml FuGene/1 mg DNA). The MRTU constructs are regulated by a cis-regulating element (promoter). […] A major difference between the CIS and TRANS system is that in CIS activities of endogenous TFs are measured, whereas the TRANS assay evaluates changes in activities of exogenous, chimeric NR-Gal4 proteins. […] At the end of 24 hour incubation, total RNA was isolated using TriZol reagent (Invitrogen). The isolated RNA is then reverse-transcribed using oligo(dT) primer and Mo-MLV reverse transcriptase (Invitrogen) with DNAse I (Ambion) treatment for 30 min. The one-tenth of the produced cDNA was amplified by PCR using Taq DNA polymerase (Invitrogen) and two reporter sequence-specific primers. The PCR products were fluorescently labeled by primer extension with 6-arboxyfluorescein (6-FAM) 5'-labeled reporter sequence-specific primer (2 min at 95 C, 20 s at 68 C and 10 min at 72 C) and these products were digested with 5U of HpaI (New England Biolabs) for 2h at 37 C. The fragments were purified using Qiaquick PCR columns (Qiagen), analyzed on an ABI 3130xL genetic analyzer (Applied Biosystems) with peak positions identified by using a set of X-rhodamine (ROX)-labeled MapMarker1000 molecular weight standards (BioVentures). The raw capillary electrophoresis data was processed using Attagraph software (Attagene).
With `CCC(C)(C)C(=O)O[C@H]1C[C@@H](C)C=C2C=C[C@H](C)[C@H](CC[C@@H]3C[C@@H](O)CC(=O)O3)[C@H]21`, the call was inactive.

With `CNCc1ccc(NC(=O)c2c[nH]c3c2C(=O)CCC3)cc1`, the call was inactive. The same measure, in the same setting: for `COC(=O)CC(=O)OC` the value was “inactive”; for `CC(C)CCCCCCOC(=O)c1ccc(C(=O)OCCCCCCC(C)C)c(C(=O)OCCCCCCC(C)C)c1`, “inactive”; for `CC(O)CN(CCN(CC(C)O)CC(C)O)CC(C)O` (stereo not given), “inactive”.

`O=c1n(CC2CO2)c(=O)n(CC2CO2)c(=O)n1CC1CO1` (stereo not given): the outcome was inactive. For the molecule `CCCCCCCCCCCCc1ccccc1`, the outcome was inactive.

In the case of `C1N2CN3CN1CN(C2)C3`, the outcome was inactive. For the molecule `O=C(O)c1cccc(Oc2ccccc2)c1`, the outcome was inactive.

`C[C@](N)(Cc1ccc(O)c(O)c1)C(=O)O`: the result was inactive. For the molecule `CC(C)CC(C)(O)C#CC(C)(O)CC(C)C` (stereo not given), the result was inactive. With `CCOC(=O)COc1ccc2c(c1)CC(NCC(O)c1cccc(Cl)c1)CC2` (stereo not given), the outcome was inactive. Regarding `CC(C)CCO`, the call was inactive. The same measure, in the same setting: for `Fc1ccccc1[C@@H](F)COC1CCC(Nc2ncnc3[nH]ncc23)CC1` (stereo not given in full) the value was “inactive”; for `CC/C(=C\C(=N/O)C(N)=O)C(C)[N+](=O)[O-]` (stereo not given), “inactive”; for `CCN(C(=O)c1cc(C)cc(OC[C@H](C)Nc2ccncc2)c1)C(C)C`, “inactive”. On the same count and under the same terms, for `CCOCCOCCOCCO` the value was “inactive”; for `CN(C)c1ccc(Cc2ccc(N(C)C)cc2)cc1`, “inactive”.

As for `COC(=O)c1ccccc1O`, the call was inactive.

For the molecule `O=C(O)c1cc(N=Nc2ccc(S(=O)(=O)Nc3ccccn3)cc2)ccc1O`, the result was inactive. For the molecule `Oc1ccc2c(c1)-c1ccccc1C2`, the AC50 is 27.5 µM (active). Turning to `C1=CCCC=CCCC=CCC1`, the result was inactive. `Clc1nc(Cl)c(Cl)c(Cl)c1Cl`: the molecule was called inactive.

For the molecule `C=CCCCCCCCCC(=O)O`, the outcome was inactive.

In the case of `CC(C)c1cccc(C(C)C)c1N1C(=O)c2ccc(O)cc2C1=O`, the AC50 is 5.9 µM (active). Consider `CC(=O)c1ccc2c(c1)[C@H](NC(=O)c1ccc(F)cc1)[C@@H](O)C(C)(C)O2`, for which the call was inactive. Regarding `CC[C@H]1CC[C@H](NCc2cc3c(cc2OC)[C@H]2C[C@H]2C(=O)N3C)[C@H](c2ccccc2)N1`, the result was inactive. For the molecule `CCOCCO`, the molecule was classed as inactive. As for `O=c1[nH]c2ccc(S(=O)CCN3CCC(Cc4ccc(F)cc4)CC3)cc2o1` (stereo not given), the call was inactive.

For `O=C(O)CCN(C1(C(=O)NO)CCCC1)S(=O)(=O)c1ccc(Oc2ccc(F)cc2)cc1`, the molecule was classed as inactive. Turning to `NC(=O)NO`, the outcome was inactive. On the same count and under the same terms, for `Cc1ccc(O)cc1` the value was “inactive”; for `CC1=CC(=O)CC(C)(C)C1`, “inactive”; for `Cn1cnc([N+](=O)[O-])c1Sc1ncnc2nc[nH]c12`, “inactive”. Consider `Nc1ccc(Nc2ccccc2)cc1`, for which the result was inactive. As to `CC(C)=CCCC(C)CCO` (stereo not given), the outcome was inactive. As to `CCCCCCc1ccc(O)cc1O`, the outcome was inactive.

Consider `CCc1cc(SCc2sc(-c3ccc(C(F)(F)F)cc3)nc2CN2CCN(c3ccc(OC)cc3)CC2)ccc1OCC(=O)O`, for which the molecule was called inactive.

On to `CCNc1ccccc1`, for which the call was inactive. Take `O=C(O)c1cccc(N(Cc2cccnc2)c2ccc(OC(F)F)c(OC(F)F)c2)c1`: the outcome was inactive.

In general, AC50 refers to the concentration at which the activity in the assay is half-maximal.
